An excerpt weighted towards active compounds, which were near 2.6% of everything screened.
PRMT1 FP inh: blocks human protein arginine methyltransferase 1; Q99873; recombinant PRMT1, activity-based probe fluorescence polarization; inhibition, % at 2.79 µM; 370,000 tested, 1.3% active;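 active means inhibition above about 21% made by adding two undisclosed values, limit read from the data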
SIAE inh: inhibitors of human sialic acid acetylesterase SIAE | SIAE FP-Rh probe binding, fluorescence polarization | AID 1053197 | inhibition, % at 9.66 µM | 370,000 tested, 0.69% active;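 active means inhibition above a cutoff: mean of compounds within the control limits plus 3 SD of those, cut at about 17% in these data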;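 further: 0% = plate median of compound wells and 100% = probe without SIAE protein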
PAD4 FP inh: inhibitors of human PAD4 | recombinant PAD4, RCA probe fluorescence polarization | inhibition, % at 6.36 µM | 330,000 tested, 0.41% active | AID 485272;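 active means percent inhibition above a cutoff equal to the mean of all tested compounds plus 3 SD, cut at about 15% in these data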;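 further: 0% = PAD4 with RCA probe and DMSO and 100% = probe without PAD4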
Fam108B inh: Fam108B inhibition, counter-screen for RBBP9 inhibitors; recombinant Fam108B, FP-Rh probe fluorescence polarization; inhibition, % at 9.51 µM; 300,000 tested, 0.33% active; AID 1947;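 active means inhibition above the screen mean inhibition plus 3 SD, computed separately per campaign, cut at about 18% in these data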;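 further: inhibitors lower polarization as less probe binds the enzyme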
TCR CD3 inh: inhibitors of human TCR-CD3 interaction. TAMRA-labeled TCR probe fluorescence, biochemical. 360,000 tested, 0.37% active. inhibition, % at 9.4 µM. AID 651800; in the data active means inhibition above about 19%;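 further: recombinant mutant TCR 2C K166C tagged with TAMRA read by polarization; 0% = receptor in buffer alone and 100% = receptor with positive control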
PME-1 inh: blocks human protein phosphatase methylesterase 1; recombinant PME-1, FP-Rh probe fluorescence polarization; 320,000 tested, 0.53% active; inhibition, % at 5.9 µM; Q9Y570;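 active means inhibition above the campaign mean of all compounds plus 3 SD, cut at about 26% in these data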;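 further: competitive labeling of PME-1 active site by serine hydrolase directed probe; 0% = PME-1 with DMSO and 100% = wells lacking PME-1 enzyme; inhibitors block probe labeling so polarization falls and inhibition rises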
Target sequence (Q9Y570 whole entry, looked up): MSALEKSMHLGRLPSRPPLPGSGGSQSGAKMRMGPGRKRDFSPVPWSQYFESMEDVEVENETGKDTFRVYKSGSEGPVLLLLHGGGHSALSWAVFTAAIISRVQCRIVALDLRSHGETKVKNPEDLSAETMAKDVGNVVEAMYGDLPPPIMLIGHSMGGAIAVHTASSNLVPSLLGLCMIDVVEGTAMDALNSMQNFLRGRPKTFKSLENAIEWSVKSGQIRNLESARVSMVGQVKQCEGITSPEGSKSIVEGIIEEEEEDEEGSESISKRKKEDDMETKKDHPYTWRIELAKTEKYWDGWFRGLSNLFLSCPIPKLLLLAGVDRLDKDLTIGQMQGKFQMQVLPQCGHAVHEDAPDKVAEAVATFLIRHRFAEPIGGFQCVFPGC
Fam108b inh conf: confirmation of mouse Fam108b serine hydrolase inhibitors | shares compounds with Fam108B inh | inhibition, % at 9.51 µM | 930 tested, 44% active | recombinant Fam108b, FP-Rh probe fluorescence polarization;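 active means inhibition above a limit from the primary screen, the mean over all compounds plus 3 SD, cut at about 19% in these data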;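 further: 0% = median of active Fam108b wells and 100% = catalytically dead S170A mutant; inhibitors free the probe so polarization falls as inhibition rises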
Fam108b ABPP HTS: inhibits mouse Fam108b in gel-based ABPP; shares compounds with Fam108B inh; recombinant Fam108b, fluorophosphonate probe; inhibition, % at 20 µM; 260 tested, 44% active; in the data active means inhibition above about 40%
Starred values were filed as active, the others as inactive.

Results for Cc1cc2nc(-c3ccc(SCc4ccc(C#N)cc4)nc3)[nH]c2cc1C ?
PRMT1 FP inh: 11; SIAE inh: 8; PAD4 FP inh: 3; Fam108B inh: 26*; TCR CD3 inh: -1; PME-1 inh: 3; Fam108b inh conf: 6

What do the screens show for `NS(=O)(=O)c1ccc(NC(=O)CSc2nnc(NC3CC3)s2)cc1`?
PRMT1 FP inh: 0; SIAE inh: 3; TCR CD3 inh: 15

What do the screens show for `CCc1ccc(S(=O)(=O)/N=C2\C=CC(=O)c3ccccc32)cc1`?
PAD4 FP inh: 4; Fam108B inh: 24*; PME-1 inh: 12; Fam108b inh conf: 21*

How did COc1ccc(NC(=S)NNc2ccc(S(=O)(=O)Nc3ccccc3C(=O)O)cc2[N+](=O)[O-])cc1 do in these assays?
PRMT1 FP inh: 17; SIAE inh: -11; PAD4 FP inh: 9; Fam108B inh: 52*; TCR CD3 inh: 1; PME-1 inh: 50*; Fam108b inh conf: 15

How did CCOC(=O)c1sc(NC(=O)c2cccc(S(=O)(=O)N3c4ccccc4CC3C)c2)cc1C (stereo not given) do in these assays?
PRMT1 FP inh: 1; SIAE inh: -7; PAD4 FP inh: 2; Fam108B inh: 43*; TCR CD3 inh: -3; PME-1 inh: 33*; Fam108b inh conf: 21*

Results for CCOC(=O)C1=C(C)N=c2sc(=Cc3ccc(O)c([N+](=O)[O-])c3)c(=O)n2C1c1ccccc1OC (stereo not given) ?
Fam108b ABPP HTS: 30

What do the screens show for `CCOc1ccc(-c2csc(/C(C#N)=C\c3ccc(O)c([N+](=O)[O-])c3)n2)cc1`?
PRMT1 FP inh: -5; SIAE inh: 3; PAD4 FP inh: -1; Fam108B inh: 25*; TCR CD3 inh: -5; PME-1 inh: 26; Fam108b inh conf: 6

What do the screens show for `COc1ccc(OC)c(NC(=O)c2c(NC(=O)CCC(=O)O)sc3c2CCCCC3)c1`?
PRMT1 FP inh: 17; SIAE inh: 12; PAD4 FP inh: -17; Fam108B inh: 4; TCR CD3 inh: 7; PME-1 inh: -2

Results for CC(=O)Nc1nc(-c2cccs2)cs1 ?
PRMT1 FP inh: 1; SIAE inh: -6; PAD4 FP inh: 9; Fam108B inh: -6; TCR CD3 inh: 2; PME-1 inh: 1

Results for CCCCCC(=O)Nc1nc(C)c(-c2csc(Nc3ccc(Cl)cc3)n2)s1 ?
PRMT1 FP inh: -2; SIAE inh: -5; PAD4 FP inh: -5; Fam108B inh: 20*; TCR CD3 inh: 0; PME-1 inh: 25; Fam108b inh conf: 13

Results for CCOC(=O)[C@]12CCCC=C1N(Cc1ccc(OC)cc1)C(=O)[C@@H]2CC(=O)NCc1ccc(OC)c(OC)c1 ?
PRMT1 FP inh: -3; SIAE inh: 3

Results for O=C(C1CCCN1S(=O)(=O)c1ccc(F)cc1)N1CCc2ccccc2C1 (stereo not given) ?
PRMT1 FP inh: 5; SIAE inh: -2

Results for Cc1cccc(NC(=O)CCS(=O)(=O)c2ccccc2)c1C ?
PRMT1 FP inh: 1; SIAE inh: -1

How did CC1=C(C#N)c2nc(N)c(C#N)c(C)c2/C1=C\c1ccc(-c2ccccc2C(=O)O)o1 do in these assays?
PRMT1 FP inh: 15; SIAE inh: 11; TCR CD3 inh: -1

Results for Fc1ccc(/C=C\c2nccc3c2[nH]c2ccccc23)cc1 ?
PRMT1 FP inh: 1; SIAE inh: 1; PAD4 FP inh: -4; Fam108B inh: 19*; TCR CD3 inh: 1; PME-1 inh: -33; Fam108b inh conf: 1

What do the screens show for `O=[N+]([O-])c1cc(/C=N\Nc2nc(-c3ccccc3)cs2)ccc1O`?
PRMT1 FP inh: 11; SIAE inh: 7; PAD4 FP inh: -1; Fam108B inh: 25*; TCR CD3 inh: 8; PME-1 inh: 23; Fam108b inh conf: 25*

How did O=C1NNC(c2ccccc2)=N/C1=C\c1ccccc1Cl do in these assays?
PRMT1 FP inh: -1; SIAE inh: -2; TCR CD3 inh: -5

Results for O=C(NN=Cc1ccc(O)cc1)c1cccc(NN=Cc2ccc(O)cc2)c1 ?
Fam108b ABPP HTS: 95*

Results for O=C(Nc1ccc2nc(-c3cccs3)c(-c3cccs3)nc2c1)N1CCOCC1 ?
PRMT1 FP inh: 15; SIAE inh: 4; PAD4 FP inh: -3; Fam108B inh: 4; TCR CD3 inh: 3; PME-1 inh: -9

Results for O=S1(=O)c2c(NCc3ccco3)cccc2Oc2ccccc2CN1Cc1cn(Cc2ccc(Cl)cc2)nn1 ?
PRMT1 FP inh: 6; SIAE inh: -6

How did CCOC(=O)C1=C(C)N=c2sc(=Cc3cc(Cl)c(OCC(=O)O)c(Cl)c3)c(=O)n2C1c1cccc(OC)c1 (stereo not given) do in these assays?
PRMT1 FP inh: 13; SIAE inh: -31; TCR CD3 inh: -2

How did Oc1cccc2cc3cccc(O)c3c(O)c12 do in these assays?
PAD4 FP inh: -11; Fam108B inh: 25*; PME-1 inh: 20; Fam108b inh conf: 4; Fam108b ABPP HTS: 55*

Results for COc1ccc([N+](=O)[O-])cc1NC(=O)C1C2C=CC(C2)C1C(=O)O (stereo not given) ?
PRMT1 FP inh: -1; SIAE inh: -3; PAD4 FP inh: -3; Fam108B inh: 19*; TCR CD3 inh: 9; PME-1 inh: -3; Fam108b inh conf: 2

What do the screens show for `Nc1nc2c(F)cccc2s1`?
PRMT1 FP inh: 0; SIAE inh: 6; PAD4 FP inh: -5; Fam108B inh: 0; TCR CD3 inh: 3; PME-1 inh: -5

What do the screens show for `O=C(Nc1ccccc1C(=O)NC(Cc1c[nH]c2ccccc12)C(=O)O)c1ccccc1` (stereo not given)?
PRMT1 FP inh: -1; SIAE inh: -1; PAD4 FP inh: 1; Fam108B inh: -2; TCR CD3 inh: 0; PME-1 inh: 4

What do the screens show for `CN1c2ccccc2C(C)(C)C12C=Nc1c(ccc3ccccc13)O2` (stereo not given)?
PRMT1 FP inh: 1; SIAE inh: 7; PAD4 FP inh: -1; Fam108B inh: 31*; TCR CD3 inh: -4; PME-1 inh: 5; Fam108b inh conf: 0

How did O=C1CCCC2=C1C(c1ccco1)Nc1ccc3ccccc3c12 (stereo not given) do in these assays?
PRMT1 FP inh: 44*; SIAE inh: 4; PAD4 FP inh: 0; Fam108B inh: 18*; TCR CD3 inh: 11; PME-1 inh: -1; Fam108b inh conf: 11

What do the screens show for `O=C(NCCCc1ccccc1)[C@H](CO)NC1(C(=O)NCCc2c[nH]c3ccccc23)CCCCC1`?
PRMT1 FP inh: 3; SIAE inh: 7

Assay outcomes as filed in PubChem.
